By inhibition is commonly meant the drop in the measured response relative to a control, in per cent.

Results on 71 compounds are retold here after PubChem BioAssay.

The structures appear in SMILES notation. Unmarked numbers belong to inactive results. Activity calls are given as the source filed them.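 Rule for the calls, unless noted: active = mean inhibition above 46.68%, the untreated control wells mean plus 3 SD; inactive = the rest.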

The target in experiment [1] is Nuclear receptor coactivator 1 (Homo sapiens) (UniProt Q15788). Kind of experiment: NCOA1 GAL4-fusion reporter inhibition – cell-based, luminescence, quadruplicate, confirmation (AID 588820).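 Note: 0% = DMSO wells and 100% = gossypol 36 µM treated wells.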 The conditions noted are these: HEK293 GAL4-SRC1 luciferase reporter, at 3.6 µM, hits give high values. Background: Reporter assays use an easily measured gene product as a stand-in for the process of interest.

The nature of experiment [2]: repression of VP16-driven luciferase reporter – cell-based, luminescence, high throughput, counter-screen for SRC1 inhibitor project (AID 588824; in the data active = inhibition above about 25%). The conditions noted are these: cell-based VP16 transactivation luciferase luminescence; at 3.6 µM; hits give high values.

Chain of Nuclear receptor coactivator 1 (Homo sapiens) (Q15788 whole entry, looked up, the tested form may be a part): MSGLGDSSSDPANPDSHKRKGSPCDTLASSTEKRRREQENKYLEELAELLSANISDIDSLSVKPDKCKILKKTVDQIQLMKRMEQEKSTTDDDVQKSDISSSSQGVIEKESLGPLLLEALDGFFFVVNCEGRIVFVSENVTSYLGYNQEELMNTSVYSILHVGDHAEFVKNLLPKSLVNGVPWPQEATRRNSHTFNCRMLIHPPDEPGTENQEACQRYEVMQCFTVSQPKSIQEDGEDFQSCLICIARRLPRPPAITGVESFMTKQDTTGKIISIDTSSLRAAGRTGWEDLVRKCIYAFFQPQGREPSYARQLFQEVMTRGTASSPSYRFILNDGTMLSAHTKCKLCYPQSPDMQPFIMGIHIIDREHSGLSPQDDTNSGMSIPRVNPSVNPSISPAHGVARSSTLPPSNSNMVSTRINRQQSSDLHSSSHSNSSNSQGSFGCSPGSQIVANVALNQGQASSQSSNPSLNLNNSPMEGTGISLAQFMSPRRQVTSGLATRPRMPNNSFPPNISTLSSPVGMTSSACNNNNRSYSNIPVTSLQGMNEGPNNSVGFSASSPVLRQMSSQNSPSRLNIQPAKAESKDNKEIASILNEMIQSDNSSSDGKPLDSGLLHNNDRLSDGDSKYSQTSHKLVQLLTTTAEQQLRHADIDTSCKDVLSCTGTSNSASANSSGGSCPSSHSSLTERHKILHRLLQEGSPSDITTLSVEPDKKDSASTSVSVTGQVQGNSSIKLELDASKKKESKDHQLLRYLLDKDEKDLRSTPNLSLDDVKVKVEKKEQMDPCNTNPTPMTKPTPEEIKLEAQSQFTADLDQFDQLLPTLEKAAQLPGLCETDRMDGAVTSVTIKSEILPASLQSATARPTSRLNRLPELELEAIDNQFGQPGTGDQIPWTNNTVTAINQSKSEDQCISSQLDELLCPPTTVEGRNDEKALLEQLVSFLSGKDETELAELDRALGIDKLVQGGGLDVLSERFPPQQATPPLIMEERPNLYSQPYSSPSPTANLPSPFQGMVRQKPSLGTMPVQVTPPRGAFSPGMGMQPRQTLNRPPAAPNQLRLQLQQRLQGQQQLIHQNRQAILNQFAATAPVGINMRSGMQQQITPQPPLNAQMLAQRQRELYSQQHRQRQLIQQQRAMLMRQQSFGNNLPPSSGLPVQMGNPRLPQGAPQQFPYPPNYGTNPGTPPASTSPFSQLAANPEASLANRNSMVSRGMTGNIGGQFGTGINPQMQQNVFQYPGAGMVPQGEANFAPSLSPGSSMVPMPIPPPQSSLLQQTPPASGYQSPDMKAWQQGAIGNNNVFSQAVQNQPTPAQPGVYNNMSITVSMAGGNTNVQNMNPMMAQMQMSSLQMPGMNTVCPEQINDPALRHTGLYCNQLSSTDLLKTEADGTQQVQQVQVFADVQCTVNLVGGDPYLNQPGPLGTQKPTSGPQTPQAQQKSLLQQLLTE

In the case of `Cc1cc(C)c(S(=O)(=O)N2CCCC2=O)c(C)c1N(C)S(C)(=O)=O`, the inhibition was 0.14% in experiment [1] and -4.1% in experiment [2].

In the case of `COc1cccc(/C=N/NC(=O)CNC(=O)C2COc3ccccc3O2)c1O` (configuration not stated), the inhibition in experiment [1] was 21.7%; in experiment [2], 8.91%.

For the compound `CCOC(=O)C1(Cc2cccc(Cl)c2)CCCN(C(=O)c2ccoc2C)C1` (configuration not stated), the values for the inhibition in experiment [1] and in experiment [2] were -4.52% and -3.85%, respectively.

Turning to `COc1ccc(OC)c(S(=O)(=O)N2CCN(c3ccccc3)CC2)c1`, the inhibition in experiment [1] was -2.63%; in experiment [2], -1.07%.

Take `CCc1ccc(NC(=O)c2ccc(F)c(S(=O)(=O)N(CC)c3ccccc3)c2)cc1`: the inhibition in experiment [1] was 3.58%; in experiment [2], 13.5%.

Regarding `CNc1snc(C)c1C(=O)OCC(=O)Nc1ccc(C)cc1F`, the inhibition in experiment [1] is 3.09%; in experiment [2], -1.51%.

For the compound `COC(=O)C(C)NC(=O)C12CC3CC(C1)CC(c1ccc(C)cc1)(C3)C2` (configuration not stated), the inhibition in experiment [1] is -5.33%; in experiment [2], 4.73%.

`CCOc1ccc(CCN2C(=S)N([C@@H](CC(C)C)CN3CCC[C@@H]3CN3C(=S)NC[C@@H]3CC(C)C)C[C@@H]2CC(C)C)cc1`: the inhibition in experiment [1] was 3.98%; in experiment [2], 5.15%.

Consider `COc1ccccc1/C=C\C(=O)NCC(=O)N/N=C/c1cccc(OC)c1O`, for which the values for the inhibition in experiment [1] and in experiment [2] were 26.9% and 14.2%, respectively.

For the compound `CCCn1c(=O)c(C(=O)NC(C)c2ccccc2)c(O)c2ccccc21` (configuration not stated), the results for the inhibition in experiment [1] and in experiment [2] were -10.4% and -9.6%, respectively.

Turning to `CCC(NC(=O)NC1CCCCC1)c1ccccc1` (configuration not stated), the inhibition in experiment [1] was -16%; in experiment [2] it was -3.88%.

With `Cc1ccc(S(=O)(=O)N(C)C)cc1NC(=O)COC(=O)CCC1CCCC1`, the inhibition in experiment [1] is 8.06%; in experiment [2] it was 5.41%.

As for `Cc1nc2ccccc2c(N)c1C(=O)/C=C/c1ccccc1`, the results for the inhibition in experiment [1] and in experiment [2] were 28.7% and 31.6% (active), respectively.

Consider `CCc1ccc(-c2nnn(CCC(=O)OC)n2)cc1`, for which the results for the inhibition in experiment [1] and in experiment [2] were -2.93% and 9.9%, respectively.

Regarding `CCc1nnc(NC(=O)CCC(=O)NCc2ccccc2Cl)s1`, the inhibition is 10.2% in experiment [1] and 6.37% in experiment [2].

With `COc1ccccc1C(=O)N(Cc1ccc(C)o1)C1CCS(=O)(=O)C1` (configuration not stated), the values for the inhibition in experiment [1] and in experiment [2] were -7.5% and 3.3%, respectively.

With `COc1ccc(CNC(=O)c2cccc(S(=O)(=O)N3CCCCC3)c2)cc1OC`, the inhibition in experiment [1] was -20.1%; in experiment [2], 30.6% (active).

With `CCC(C)OC(=O)C[N+](C)(C)CCOC1CC2CCC1(C)C2(C)C` (configuration not stated), the inhibition in experiment [1] is 5.52%; in experiment [2] it was 2.28%.

As to `Cc1[nH]nc2ncc(C(=O)c3cc(F)ccc3O)cc12`, the inhibition in experiment [1] was 18.4%; in experiment [2], 16.1%.

In the case of `CC(=O)Nc1sc2c(c1-c1nc3ccccc3s1)CCN(C(C)C)C2`, the results for the inhibition in experiment [1] and in experiment [2] were -147% and 59.3% (active), respectively.

With `COc1ccc(NC(=O)C2CCN(c3cnccn3)CC2)cc1Cl`, the inhibition in experiment [1] is 1.5%; in experiment [2], 1.48%.

For the compound `COc1ccc(CN2CCN(C(=O)c3cc(-c4cccnc4)nc4ccc(Cl)cc34)CC2)c(OC)c1OC`, the inhibition in experiment [1] is -29.8%; in experiment [2] it was -6.25%.

For the compound `O=C(COc1ccc(F)cc1Cl)Nc1ccc(N2CCOCC2)cc1N1CCOCC1`, the inhibition in experiment [1] is -16.6%; in experiment [2] it was 2.25%.

On to `CCOC(=O)c1c(NC(=O)C(C)N2CCN(C(=O)c3ccco3)CC2)sc2c1CCCC2` (configuration not stated), for which the inhibition in experiment [1] is 16.6%; in experiment [2], 12%.

Consider `Nn1c(SCC(=O)Nc2ccccc2)nnc(Cc2ccccc2)c1=O`, for which the inhibition was 0.49% in experiment [1] and 5.01% in experiment [2].

On to `O=C(Nc1cccc(F)c1)/C(=C\c1ccco1)NC(=O)c1ccco1`, for which the inhibition in experiment [1] is -13.4%; in experiment [2], -7.03%.

As for `Cc1cc(C)nc(/N=C(\N)Nc2ccc(C(C)C)cc2)n1`, the inhibition in experiment [1] is 3.7%; in experiment [2], 9.11%.

As for `CCCCCOc1ccc(/C=C/c2c([N+](=O)[O-])c(=O)n(C)c(=O)n2C)cc1`, the values for the inhibition in experiment [1] and in experiment [2] were 23.6% and 22.4%, respectively.

Take `O=C(CCCn1c(=S)[nH]c2ccsc2c1=O)Nc1ccc2c(c1)OCCO2`: the results for the inhibition in experiment [1] and in experiment [2] were -1.89% and -10.8%, respectively.

With `COc1ccc(-c2cc(C(=O)N(C)CC(=O)Nc3cccc(F)c3)c3ccccc3n2)cc1OC`, the inhibition is -19.1% in experiment [1] and -8.17% in experiment [2].

Take `O=C(COc1ccc(S(=O)(=O)Nc2ccccc2)cc1)NCc1ccncc1`: the inhibition was -7.07% in experiment [1] and 2.08% in experiment [2].

Consider `Cc1ccc(NS(=O)(=O)c2ccc(C(=O)NC3CCN(Cc4ccccc4)CC3)cc2)cc1`, for which the inhibition in experiment [1] is -9.12%; in experiment [2], 24.2%.

Consider `O=C(OCC(=O)N1CCN(S(=O)(=O)c2ccc(Cl)cc2)CC1)c1cccc(OC(F)F)c1`, for which the inhibition was -50.5% in experiment [1] and -5.85% in experiment [2].

Consider `O=C(CSc1ccccc1)Nc1nnc(-c2ccco2)o1`, for which the values for the inhibition in experiment [1] and in experiment [2] were 1.78% and -4.61%, respectively.

For `CCC1CCCCN1C(=O)CSc1nc(N)cc(=O)[nH]1` (configuration not stated), the inhibition is -15.7% in experiment [1] and -3.43% in experiment [2].

Take `O=C1CC(N2CCN(Cc3ccccc3)CC2)C(=O)N1` (configuration not stated): the inhibition was -10.4% in experiment [1] and -10.1% in experiment [2].

As to `COc1cc(S(=O)(=O)NCc2ccccc2Cl)ccc1-n1cnnn1`, the inhibition in experiment [1] was -9.68%; in experiment [2] it was -5.92%.

With `COc1ccc(CCNC(=O)C(=O)NCC2CCCN2S(=O)(=O)c2ccccc2)cc1OC` (configuration not stated), the figures for the inhibition in experiment [1] and in experiment [2] were -20.3% and -7.77%, respectively.

Consider `Clc1ccc(C2NCCc3sccc32)cc1` (configuration not stated), for which the inhibition in experiment [1] was -22%; in experiment [2], 8.67%.

`O=C(Cc1cccs1)N(CC1CCCO1)C1(C(=O)NC2CCCCC2)CCCCC1` (configuration not stated): the inhibition in experiment [1] was 7.13%; in experiment [2], 14.9%.

Turning to `N=c1c(C(=O)NCCc2ccccc2)cc2c(=O)n3ccccc3nc2n1CCCN1CCOCC1`, the inhibition in experiment [1] was 6.5%; in experiment [2], 18.9%.

`CC(=O)c1cn(CCOc2cc(C)ccc2C)c2ccccc12`: the results for the inhibition in experiment [1] and in experiment [2] were -27% and 33.7% (active), respectively.

`O=C(NCc1ccccn1)c1ccc(OC2CCN(Cc3ccc(F)cc3F)CC2)cc1`: the figures for the inhibition in experiment [1] and in experiment [2] were -0.3% and 3.5%, respectively.

For `Cc1ccc(NC(=O)c2cc(=O)c3ccccc3o2)cc1S(=O)(=O)N1CCCCC1`, the figures for the inhibition in experiment [1] and in experiment [2] were -9.96% and 7.05%, respectively.

Regarding `COc1cc(C(c2sc3nc(C)nn3c2O)N2CCc3ccccc3C2)cc(OC)c1OC` (configuration not stated), the results for the inhibition in experiment [1] and in experiment [2] were -4.8% and -0.57%, respectively.

For the compound `CCOc1cccc2cc(C(=O)N3CC(C)OC(C)C3)c(=O)oc12` (configuration not stated), the inhibition is -9.95% in experiment [1] and -2.83% in experiment [2].

As for `Cc1cc(C)c(Nc2cc(S(=O)(=O)O)c(N)c3c2C(=O)c2ccccc2C3=O)c(C)c1`, the inhibition was 9.3% in experiment [1] and 8.52% in experiment [2].

With `CCc1ccc(CN(C)C(=O)C2CCC(=O)N(CC3CCCCC3)C2)cc1` (configuration not stated), the inhibition is -5.12% in experiment [1] and 2.92% in experiment [2].

With `CCN(C(=O)CN1C(=O)S/C(=C\c2cccc(Cl)c2)C1=O)C1CCS(=O)(=O)C1` (configuration not stated), the inhibition is 4.59% in experiment [1] and 4.57% in experiment [2].

In the case of `O=C(COc1ccccc1-c1ccccc1)N/N=C/c1ccncc1`, the figures for the inhibition in experiment [1] and in experiment [2] were -7.29% and 13.6%, respectively.

For the compound `Cc1cc(C)c2nc(NNC(=O)c3ccc(S(=O)(=O)N4CCc5ccccc5C4)cc3)sc2c1`, the inhibition is 32.2% in experiment [1] and 30% (active) in experiment [2].

Turning to `O=C(Nc1nc(-c2ccc(F)c(F)c2)cs1)c1cnccn1`, the inhibition is 7.57% in experiment [1] and -11.4% in experiment [2].

For `COc1ccc(-c2csc(NC(=O)c3ccccc3NS(=O)(=O)c3ccc(C)cc3)n2)cc1`, the inhibition was 19.3% in experiment [1] and 30.8% (active) in experiment [2].

As for `CCOC(=O)CNC(c1ccccc1)c1cc(Br)ccc1NC(C)=O` (configuration not stated), the results for the inhibition in experiment [1] and in experiment [2] were -0.66% and 4.71%, respectively.

As for `CCOC(=O)C1=C(COC(=O)Cc2ccc(Br)cc2)NC(=O)NC1C` (configuration not stated), the inhibition in experiment [1] is -7.28%; in experiment [2], -12.6%.

Turning to `c1ccc(-c2cn(-c3ccccc3)c3ncnc(N4CCCCC4)c23)cc1`, the results for the inhibition in experiment [1] and in experiment [2] were 1.38% and 9.49%, respectively.

For the compound `COC(=O)c1cc(=O)n(Cc2ccco2)c(=Nc2ccc(F)c(Cl)c2)s1`, the inhibition in experiment [1] was -12.1%; in experiment [2] it was 18.7%.

Consider `CN1CCN(c2ccc(CNS(=O)(=O)c3ccc(F)cc3Cl)cc2)CC1`, for which the results for the inhibition in experiment [1] and in experiment [2] were -2.89% and -5.39%, respectively.

As to `O=C(CC1CCC1)Nc1cccc2c([N+](=O)[O-])cccc12`, the figures for the inhibition in experiment [1] and in experiment [2] were 9.39% and -5.85%, respectively.

In the case of `O=c1c2ccccc2cnn1Cc1n[nH]c(=S)n1C1CC2CCC1C2` (configuration not stated), the inhibition in experiment [1] was 8.04%; in experiment [2], -8.54%.

On to `CN(Cc1cccs1)C(=O)CN1CCN(S(=O)(=O)c2ccc3c(c2)OCCCO3)CC1`, for which the inhibition in experiment [1] is -16.6%; in experiment [2] it was -8.72%.

As for `COc1ccc(Cl)cc1NC(=O)CSc1nc(=O)n(CCN(C)C)c2c1CCCC2`, the inhibition was -13.4% in experiment [1] and -0.03% in experiment [2].

On to `Cc1cc(OCC(O)CN2CCc3ccccc3C2)cc(C(C)C)c1` (configuration not stated), for which the inhibition in experiment [1] was -16.6%; in experiment [2] it was -6.97%.

`Fc1ccc2[nH]c3c(NCc4ccccc4)ncnc3c2c1`: the figures for the inhibition in experiment [1] and in experiment [2] were 2.59% and 20.2%, respectively.

Regarding `Cn1c(=O)c2[nH]c(COc3ccc(C(C)(C)C)cc3)nc2n(C)c1=O`, the inhibition in experiment [1] is 29.4%; in experiment [2], 18.8%.

For `Cc1cn(Cc2ccccc2Cn2cc(C)c(=O)[nH]c2=O)c(=O)[nH]c1=O`, the inhibition is -23.2% in experiment [1] and -5.61% in experiment [2].

Turning to `CC(C)(C)c1ccc(OCCC(=O)NNC(=O)c2ccncc2)cc1`, the inhibition in experiment [1] was -13.7%; in experiment [2], -5.17%.

On to `COc1ccc(C(=O)n2cc(C(=O)c3cc(C)ccc3O)cn2)cc1OC`, for which the results for the inhibition in experiment [1] and in experiment [2] were -3.44% and -0.92%, respectively.

In the case of `O=C(COC(=O)CCC(=O)c1ccccc1)Nc1nnc(-c2ccccc2)o1`, the inhibition in experiment [1] is -19.6%; in experiment [2], -8.55%.

For `Cc1ccccc1C(OCC(O)CN1CCN(CCO)CC1)c1ccccc1` (configuration not stated), the inhibition was -13.1% in experiment [1] and 3.65% in experiment [2].

For `CCN1C(=O)c2cccc3c(S(=O)(=O)Nc4ccc(O)c(C(=O)O)c4)ccc1c23`, the values for the inhibition in experiment [1] and in experiment [2] were 5.84% and -15.2%, respectively.
